# Assay outcomes deposited in PubChem by Johns Hopkins Ion Channel Center.
# KCNQ2 pot = potentiators of rat KCNQ2 potassium channel | O88943 | CHO-K1 KCNQ2, FluxOR thallium flux fluorescence; stronger effect = higher value | B-score at 10 µM | 310,000 compounds, 0.54% hits | AID 2239;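 active means fluorescence ratio B-score at least 3 SD of library B-scores, with initial fluorescence B-score within 3 of them, cut at about 5.3 in these data; same plate scores as AID 2156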;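 further: B-score of peak minus minimum over baseline fluorescence ratio after K+ and Tl+ stimulus; positive B-score means potentiation of KCNQ2 with more thallium influx and brighter signal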
# KCNQ2 block = blocks the rat KCNQ2 potassium channel. B-score at 10 µM. O88943. 310,000 compounds, 1.1% hits. CHO-K1 KCNQ2, FluxOR thallium flux, 20 min; stronger effect = lower value;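 active means fluorescence ratio B-score at most minus 3 library SDs, with starting brightness B-score within 2 library SDs, cut at about -5.5 in these data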
# Kir21 conf inh = confirmation of mouse Kir2.1 potassium channel inhibitors; 2,300 compounds, 41% hits; Kir2.1-expressing cells, FluxOR thallium flux fluorescence; stronger effect = lower value; AID 2032; Tl flux remaining, % of negative control (stronger effect = lower value), % at 10 µM; shares compounds with KCNQ2 pot;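 active means Primary-screen hit whose thallium flux fell at least 3 control SD below untreated wells in both duplicates, with normal baseline fluorescence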;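 further: 0% = blank wells without stimulus and 100% = stimulated no-compound controls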
# Target sequence (P35561 whole entry, looked up): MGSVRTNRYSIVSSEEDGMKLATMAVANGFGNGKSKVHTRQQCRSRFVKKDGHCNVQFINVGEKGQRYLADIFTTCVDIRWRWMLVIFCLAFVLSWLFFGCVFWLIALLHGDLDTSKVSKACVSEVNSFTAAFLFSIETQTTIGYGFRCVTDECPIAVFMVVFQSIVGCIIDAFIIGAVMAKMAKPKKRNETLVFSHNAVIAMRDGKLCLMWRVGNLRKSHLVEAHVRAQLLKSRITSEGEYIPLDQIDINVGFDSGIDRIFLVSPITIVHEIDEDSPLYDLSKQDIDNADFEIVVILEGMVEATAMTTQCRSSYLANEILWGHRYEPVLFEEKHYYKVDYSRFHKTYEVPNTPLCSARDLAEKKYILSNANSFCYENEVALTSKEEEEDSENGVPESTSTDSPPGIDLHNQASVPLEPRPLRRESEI
# HEK293 ctr = parental HEK293 activity in Kir2.1 inhibitor counter-screen; parental HEK293 cells, FluxOR thallium flux fluorescence; 0% = unstimulated blank wells; 2,300 compounds, 19% hits; shares compounds with KCNQ2 pot; FluxOR signal as % of negative control (100 = no effect), % at 10 µM;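 active means dye signal at least 3 control SD above or below untreated wells in both duplicates, raw fluorescence within 3, either direction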;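 further: percent is based on the flux ratio of peak minus minimum fluorescence over baseline F0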
# CHO-K1 Tl ctr = counter-screen for KCNQ2 potentiators: effect in parental CHO-K1 cells | shares compounds with KCNQ2 pot | 1,200 compounds, 43% hits | FluxOR thallium flux fluorescence; zero = vehicle mean+3SD, 100% = vehicle-minus-blank window | activity increase over 3SD of controls, % at 10 µM;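 active means signal rise of at least 3 SD above the untreated control mean, in both duplicate wells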;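 further: counter screen of KCNQ2 potentiator hits so any rise reflects channel-independent effects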
# KCNQ1 sel pot = tests whether KCNQ2 potentiators also act on human KCNQ1. shares compounds with KCNQ2 pot. CHO KCNQ1 stable, FluxOR thallium flux fluorescence; beyond 3SD, as % of vehicle-control signal. activation over 3SD threshold, % at 10 µM. 1,200 compounds, 28% hits. AID 2283;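 active means fluorescence ratio rise of at least 3 SD of vehicle wells above their mean, in both replicate wells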;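 further: 0% = vehicle mean plus 3 SD and 100% = vehicle minus unstimulated blank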
# KCNQ2 pot conf = confirmation of rat KCNQ2 potassium channel potentiators; shares compounds with KCNQ2 pot; CHO-KCNQ2 cells, FluxOR thallium flux fluorescence; potentiation, less the hit threshold, % at 10 µM; 1,200 compounds, 68% hits;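 active means fluorescence ratio rising 3 SD or more over the vehicle control mean in both replicates, plus primary screen hit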;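 further: peak minus minimum thallium fluorescence divided by baseline after K/Tl stimulus; 0% = vehicle mean plus 3 SD and 100% = vehicle minus unstimulated blank difference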
# Kir21 spec = mouse Kir2.1 off-target activity of KCNQ2 potentiators; HEK293 Kir2.1, FluxOR thallium flux fluorescence; 1,200 compounds, 2% hits; activity over 3SD threshold, % at 10 µM; shares compounds with KCNQ2 pot; AID 2345;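 active means fluorescence ratio rise of at least 3 SD above the vehicle-control mean, seen in both replicates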;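 further: 0% = vehicle mean plus 3 SD and 100% = vehicle minus no-stimulus blank window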
# KCNQ2 W236L pot = rat KCNQ2 W236L mutant potentiation by KCNQ2 potentiators; 940 compounds, 10% hits; AID 2558; current increase over 3SD of negative controls (%), stronger effect = higher value, % at 25 µM; CHO KCNQ2-W236L, automated patch clamp current; shares compounds with KCNQ2 pot;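 active means current increase at least 3 SD of the untreated controls above them in both duplicate recordings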
# Starred values were filed as active, the others as inactive; i = inactive; / = no result given. An excerpt weighted towards active compounds, which were near 1.6% of everything screened.
SMILES,KCNQ2 pot,KCNQ2 block,Kir21 conf inh,HEK293 ctr,others
CCN(Cc1ccccc1)Cc1ccc(OCc2ccccc2)c(OC)c1,/,i,/,/,
CSc1ccccc1NC(=O)CN(c1cc(C)cc(C)c1)S(C)(=O)=O,/,i,/,/,
Clc1ccc(OCCCNCc2ccccc2)c2ccccc12,-7.61,-7.61*,13.5%*,73.5%*,
C/C(N)=C(/C#N)C(=O)COC(=O)C1CCC(C(C)(C)C)CC1 (configuration not stated),5.28,i,28.0%*,i,CHO-K1 Tl ctr=8.1*;KCNQ1 sel pot=-36.3;KCNQ2 pot conf=7.8*;Kir21 spec=-102.5;KCNQ2 W236L pot=i
Nc1cc(N2CCCCC2)c(Cl)cc1[N+](=O)[O-],9.2*,i,i,i,CHO-K1 Tl ctr=139.2*;KCNQ1 sel pot=-17.4;KCNQ2 pot conf=45.3*;Kir21 spec=-27.4;KCNQ2 W236L pot=27.9%*
Cc1ccc2c(c1)/C(=C/c1ccc(F)cc1)C(=O)N2,0.68,i,/,/,
Cc1cc(C)cc(OCCNC(=O)c2ccc(Br)cc2)c1,/,i,/,/,
CCOC(=O)C1CCN(Cc2cccc(Oc3ccccc3)c2)CC1,/,i,27.0%*,i,
O=C(CNc1cccc(S(=O)(=O)N2CCCC2)c1)Nc1ccc(F)c(F)c1,0.02,i,/,/,
CCSc1nnc(NC(=O)c2nc(S(=O)(=O)Cc3ccc(F)cc3)ncc2Cl)s1,10.3*,i,/,/,CHO-K1 Tl ctr=-21.3;KCNQ1 sel pot=-15.7;KCNQ2 pot conf=49.2*;Kir21 spec=-65.1;KCNQ2 W236L pot=11.3%*
CN(CCOc1ccccc1)CC(=O)Nc1ccc([N+](=O)[O-])cc1Cl,/,i,/,/,
O=C(COc1ccccc1)NC1CCCCC1,0.12,i,/,/,
CCOc1ccc(Br)cc1S(=O)(=O)Nc1cccnc1,0.38,i,/,/,
O=C(C(=O)N1CCOCC1)c1cn(CCOc2ccccc2)c2ccccc12,/,i,/,/,
Oc1cccc(NC(=S)N=Nc2c(O)[nH]c3ccccc23)c1,0.32,i,/,/,
COCc1nnc(NC(=O)CSc2ccc(C)cc2)s1,0.85,i,/,/,
COCCOCCn1c(/C=C/c2ccccc2)nc2ccccc21,/,i,/,/,
CCOC(=O)C1CCCN(C(=O)c2cc(Nc3ccc(OC)c(OC)c3)nc3ccccc23)C1 (configuration not stated),/,i,/,/,
COc1cccc(C(=O)Nc2ccncc2)c1OC,7.19*,i,i,i,CHO-K1 Tl ctr=-2.6;KCNQ1 sel pot=-16.7;KCNQ2 pot conf=-14.7;Kir21 spec=-41.5
COc1ccccc1N1CCN(C(=O)NCc2cccc(C(F)(F)F)c2)CC1,6.99*,i,i,i,CHO-K1 Tl ctr=-1.6;KCNQ1 sel pot=-9.7;KCNQ2 pot conf=-4.7;Kir21 spec=-15.8;KCNQ2 W236L pot=i
CCNS(=O)(=O)c1ccc(NC(=O)Nc2cc(C)ccc2OC)cc1,0.86,i,/,/,
Cc1cc(=O)n2[nH]c(-c3cccnc3)nc2n1,0.61,i,/,/,
CCOc1ccc(C(C)NC(=S)NC2CCCCC2)cc1 (configuration not stated),5.43*,i,i,i,CHO-K1 Tl ctr=-14.6;KCNQ1 sel pot=26.6*;KCNQ2 pot conf=20.3*;Kir21 spec=-43.0;KCNQ2 W236L pot=i
C[C@@H]1C=C(C(=O)NCc2ccccc2)O[C@H](OCc2ccc(CO)cc2)C1,0.17,i,/,/,
Cc1nc2ccccc2c(=O)n1/N=C/c1ccccc1O,/,i,/,/,
SMILES,KCNQ2 pot,KCNQ2 block,Kir21 conf inh,HEK293 ctr,others
O=S(=O)(/C(=C/c1ccc(C(F)(F)F)cc1)c1nc2ccccc2[nH]1)c1ccccc1,-7.84,-7.84*,i,i,
Cc1ccc(Sc2c(C=O)c3ccccc3n2C)cc1,0.1,i,/,/,
O=C(CCC1CCCCC1)NCCS(=O)(=O)N1CCN(c2ccccc2F)CC1,/,i,/,/,
O=[N+]([O-])c1cccc(-n2cccc2/C=N/Nc2nc(N3CCCCC3)nc(N3CCCCC3)n2)c1,/,i,/,/,
Cc1nc(N2CCC(C)CC2)c2oc3ccccc3c2n1,/,i,/,/,
CCOC(=O)Cn1nc(-c2ccccc2)nc1-c1ccccc1,/,i,/,/,
CCOC(=O)c1nnn(-c2nonc2N)c1CSc1ccc(C)cc1,1.07,i,71.0%*,i,
O=C(CCN1CCc2ccccc21)c1ccc2c(c1)OCCO2,0.36,i,/,/,
O=C(COc1ccccc1CNCc1ccccc1)Nc1ccccc1,/,i,35.0%*,i,
COc1ccc2nc(NC(=O)CN3CCN(C)CC3)sc2c1,0.78,i,/,/,
CC(=O)c1cccc(NC(=O)C(C)OC(=O)CCN=C2NS(=O)(=O)c3ccccc32)c1 (configuration not stated),0.41,i,/,/,
CCC(=O)NC(c1cccc([N+](=O)[O-])c1)c1c(O)ccc2ccccc12 (configuration not stated),0.1,i,/,/,
CC(C)(C)C(=O)Nc1ccccc1C(=O)NCc1cccnc1,0.58,i,/,/,
c1ccc(OCCOCCN2CCc3ccccc3C2)cc1,0.27,i,/,/,
Cc1ccc(-n2cccc2C(=O)NS(=O)(=O)c2ccc(C)cc2)cc1,0.75,i,/,/,
CCOC(=O)c1c(C)nc(C)c(C(=O)OCC)c1-c1ccc(Br)cc1,/,i,/,/,
Cc1ccnc(Nc2nc(-c3sc(C)nc3C)cs2)c1,2.9,i,/,/,
COc1ccc(CNC(=O)c2csc(Cc3ccc(Cl)cc3)n2)cc1,/,i,/,/,
N#C/C(C(=O)N1CCOCC1)=C1/SC(Cc2ccccc2Cl)C(=O)N1c1ccccc1 (configuration not stated),0.16,i,/,/,
NNc1nc2c(F)cccc2s1,/,i,/,/,
COc1ccc(N2CCOCC2)c(NC(=O)c2ccco2)c1,/,i,/,/,
O=C(c1ccc2c(c1)OCO2)C1CCCN(Cc2ccc(OC(F)F)cc2)C1 (configuration not stated),/,i,i,122.5%*,
NS(=O)(=O)c1ccc(NC(=O)/C=C/c2cccs2)cc1,/,i,/,/,
Cc1cccc(CS(=O)(=O)c2ncc(Cl)c(C(=O)Nc3nnc(C(C)C)s3)n2)c1,13.4*,i,/,/,CHO-K1 Tl ctr=-9.5;KCNQ1 sel pot=-5.7;KCNQ2 pot conf=98.7*;Kir21 spec=-64.2;KCNQ2 W236L pot=49.0%*
O=C(Nc1sc2c(c1C(=O)O)CCCC2)c1cccc(Cl)c1,5.44*,i,i,i,CHO-K1 Tl ctr=-14.8;KCNQ1 sel pot=-32.3;KCNQ2 pot conf=4.9*;Kir21 spec=-34.0;KCNQ2 W236L pot=i
CC1(C)CC(=O)c2sc(NC(=O)c3ccco3)nc2C1,0.9,i,/,/,
Cc1ccc(CN=C(Nc2ccccc2)NC2CCCCC2)cc1,/,i,60.0%*,i,
O=C1NC(=S)S/C1=C\c1cc2ccccc2nc1N1CCCCC1,5.49*,i,i,i,CHO-K1 Tl ctr=23.3*;KCNQ1 sel pot=-16.8;KCNQ2 pot conf=21.4*;Kir21 spec=-21.1;KCNQ2 W236L pot=i
